Records with an inconclusive call do not appear. A call without a number means that no potency is given here. Unmarked numbers belong to inactive results. Active and inactive are the calls of the source. Calls come from the whole dose curve; as a rule, active = well fitted curve in the direction sought with a large enough effect in the repeat runs; inconclusive = weak or mixed curves; inactive = no such curve, though single readings can be large; an effect the other way counts as inactive or inconclusive.
Experiments:
[1] = molecular target: Cytochrome P450 2C19 (Homo sapiens) (UniProt P33261); assay: Cytochrome P450 Family 2 Subfamily C Member 19 (CYP2C19) small molecule antagonists: luciferase reporter qHTS assay (AID 1671197); details: P450-Glo CYP2C19 enzyme, luciferin luminescence, 1 h; series mostly up to 115 µM; note: nearly all actives have a fitted effect of over 65% in size; note: potency is the fitted concentration of half-maximal effect
How it was run: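 Enzyme-substrate mix with proluciferin substrate (P450-Glo CYP2C19 system) preincubated with compounds 10 min at room temperature; NADPH regeneration solution added, 37C for 1 h; detection reagent stops reaction, luminescence read after 20 min. Ketoconazole positive control.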

[2] = molecular target: Cytochrome P450 1A2 (Homo sapiens) (UniProt P05177); assay: Cytochrome P450 Family 1 Subfamily A Member 2 (CYP1A2) small molecule antagonists: luciferase reporter qHTS assay (AID 1671199); details: P450-Glo CYP1A2 enzyme, luciferin luminescence, 1 h; series mostly up to 53 µM; note: nearly all actives have a fitted effect of over 50% in size; note: potency is the fitted concentration of half-maximal effect
How it was run: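 Quantitative high-throughput format using the P450-Glo CYP1A2 system. Reaction initiated by NADPH regeneration solution, 1 h at room temperature, then stopped with detection reagent; luminescence measured 20 min later.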

[3] = molecular target: Voltage-gated inwardly rectifying potassium channel KCNH2 (Homo sapiens) (UniProt Q12809); assay: Human Ether-a-go-go-Related Gene (hERG) channel small molecule antagonists: fluorescence cell-based qHTS assay (AID 1671200); details: hERG-U2OS cells, FluxOR thallium flux fluorescence; series mostly up to 76.8 µM;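 note: hERG-expressing U2OS cells given a thallium stimulus after FluxOR II dye loading; nearly all actives have a fitted effect of over 50% in size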
How it was run: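 Cell line hERG-U2OS; dye FluxOR II, 1 h RT dark; Tl+ stimulus; ex 480/em 540 nm, read each second for 2 min.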

[4] = molecular target: Cytochrome P450 3A4 (Homo sapiens) (UniProt P08684); assay: Cytochrome P450 Family 3 Subfamily A Member 4 (CYP3A4) small molecule antagonists: luciferase reporter qHTS assay (AID 1671201); details: P450-Glo CYP3A4 enzyme, luciferin luminescence, 1 h; series mostly up to 115 µM; note: nearly all actives have a fitted effect of over 50% in size; note: potency is the fitted concentration of half-maximal effect
How it was run: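 Room-temperature assay throughout: 10 min compound–enzyme/substrate preincubation, 1 h reaction after NADPH regeneration solution, 20 min detection. Luciferin formed from proluciferin substrate is quantified by luminescence.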

[5] = molecular target: Cytochrome P450 2C9 (Homo sapiens) (UniProt P11712); assay: Cytochrome P450 Family 2 Subfamily C Member 9 (CYP2C9) small molecule antagonists: luciferase reporter qHTS assay (AID 1671198); details: P450-Glo CYP2C9 enzyme assay, luciferin luminescence; series mostly up to 115 µM; note: nearly all actives have a fitted effect of over 50% in size; note: potency is the fitted concentration of half-maximal effect
How it was run: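 P450-Glo proluciferin substrate with CYP2C9 enzyme; 10 min RT preincubation, then NADPH regeneration 1 h at 37C; luciferin detection reagent 20 min RT, luminescence in relative luminescence units.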

Sequence of Cytochrome P450 3A4 (Homo sapiens) (P08684 whole entry, looked up): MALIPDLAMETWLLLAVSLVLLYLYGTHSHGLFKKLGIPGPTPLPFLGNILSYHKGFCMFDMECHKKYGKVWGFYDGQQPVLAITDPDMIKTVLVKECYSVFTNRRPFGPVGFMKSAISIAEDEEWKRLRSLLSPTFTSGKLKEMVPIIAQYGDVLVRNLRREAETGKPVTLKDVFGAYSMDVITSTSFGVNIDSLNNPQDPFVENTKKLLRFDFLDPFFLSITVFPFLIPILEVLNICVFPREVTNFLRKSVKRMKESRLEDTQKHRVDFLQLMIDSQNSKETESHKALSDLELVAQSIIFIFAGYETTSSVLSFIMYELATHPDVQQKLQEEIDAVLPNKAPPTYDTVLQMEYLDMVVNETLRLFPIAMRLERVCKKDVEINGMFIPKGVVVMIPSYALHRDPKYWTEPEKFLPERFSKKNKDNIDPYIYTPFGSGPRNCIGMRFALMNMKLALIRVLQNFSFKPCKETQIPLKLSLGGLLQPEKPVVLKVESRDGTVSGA
Sequence of Cytochrome P450 2C19 (Homo sapiens) (P33261 whole entry, looked up): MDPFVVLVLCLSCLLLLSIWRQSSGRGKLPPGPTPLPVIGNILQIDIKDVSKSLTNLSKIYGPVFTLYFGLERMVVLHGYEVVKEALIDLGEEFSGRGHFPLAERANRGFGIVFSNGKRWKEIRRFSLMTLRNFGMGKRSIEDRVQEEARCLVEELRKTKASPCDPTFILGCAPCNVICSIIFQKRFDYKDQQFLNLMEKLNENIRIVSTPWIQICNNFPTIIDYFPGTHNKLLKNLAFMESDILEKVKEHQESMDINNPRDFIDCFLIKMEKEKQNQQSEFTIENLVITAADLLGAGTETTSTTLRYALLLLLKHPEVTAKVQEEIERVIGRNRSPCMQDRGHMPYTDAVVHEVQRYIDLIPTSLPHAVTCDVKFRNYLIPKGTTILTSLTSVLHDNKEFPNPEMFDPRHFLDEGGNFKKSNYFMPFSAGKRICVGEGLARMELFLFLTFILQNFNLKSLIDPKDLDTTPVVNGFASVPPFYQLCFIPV
Sequence of Voltage-gated inwardly rectifying potassium channel KCNH2 (Homo sapiens) (Q12809 whole entry, looked up): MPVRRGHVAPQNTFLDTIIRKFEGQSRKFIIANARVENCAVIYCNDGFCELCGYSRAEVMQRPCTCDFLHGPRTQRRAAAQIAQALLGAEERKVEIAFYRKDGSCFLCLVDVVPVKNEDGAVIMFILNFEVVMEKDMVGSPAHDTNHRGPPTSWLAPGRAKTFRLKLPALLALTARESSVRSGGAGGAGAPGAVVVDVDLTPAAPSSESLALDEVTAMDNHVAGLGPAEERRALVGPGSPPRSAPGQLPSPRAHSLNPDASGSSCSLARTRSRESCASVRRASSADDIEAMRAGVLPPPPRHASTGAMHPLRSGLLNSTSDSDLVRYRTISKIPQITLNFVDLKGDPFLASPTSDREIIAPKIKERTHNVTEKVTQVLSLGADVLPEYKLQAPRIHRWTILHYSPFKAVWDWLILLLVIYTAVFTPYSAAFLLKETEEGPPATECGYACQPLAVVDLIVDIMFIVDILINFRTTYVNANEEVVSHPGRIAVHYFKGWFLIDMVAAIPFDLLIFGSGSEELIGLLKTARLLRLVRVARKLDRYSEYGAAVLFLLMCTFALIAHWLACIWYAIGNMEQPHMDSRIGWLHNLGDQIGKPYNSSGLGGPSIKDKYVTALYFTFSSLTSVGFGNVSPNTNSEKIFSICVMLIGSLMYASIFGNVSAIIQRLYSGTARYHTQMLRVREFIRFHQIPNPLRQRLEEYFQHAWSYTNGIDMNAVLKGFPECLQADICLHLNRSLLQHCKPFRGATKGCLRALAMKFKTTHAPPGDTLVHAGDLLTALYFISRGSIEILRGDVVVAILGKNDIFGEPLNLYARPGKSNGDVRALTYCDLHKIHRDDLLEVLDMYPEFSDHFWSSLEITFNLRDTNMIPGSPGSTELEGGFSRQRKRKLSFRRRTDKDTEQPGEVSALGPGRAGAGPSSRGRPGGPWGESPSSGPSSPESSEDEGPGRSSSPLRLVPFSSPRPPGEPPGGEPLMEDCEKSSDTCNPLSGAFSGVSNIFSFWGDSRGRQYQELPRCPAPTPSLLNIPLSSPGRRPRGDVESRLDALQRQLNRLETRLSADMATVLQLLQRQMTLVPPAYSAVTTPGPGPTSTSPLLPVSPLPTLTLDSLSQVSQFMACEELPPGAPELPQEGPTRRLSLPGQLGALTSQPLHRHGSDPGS
Sequence of Cytochrome P450 2C9 (Homo sapiens) (P11712 whole entry, looked up): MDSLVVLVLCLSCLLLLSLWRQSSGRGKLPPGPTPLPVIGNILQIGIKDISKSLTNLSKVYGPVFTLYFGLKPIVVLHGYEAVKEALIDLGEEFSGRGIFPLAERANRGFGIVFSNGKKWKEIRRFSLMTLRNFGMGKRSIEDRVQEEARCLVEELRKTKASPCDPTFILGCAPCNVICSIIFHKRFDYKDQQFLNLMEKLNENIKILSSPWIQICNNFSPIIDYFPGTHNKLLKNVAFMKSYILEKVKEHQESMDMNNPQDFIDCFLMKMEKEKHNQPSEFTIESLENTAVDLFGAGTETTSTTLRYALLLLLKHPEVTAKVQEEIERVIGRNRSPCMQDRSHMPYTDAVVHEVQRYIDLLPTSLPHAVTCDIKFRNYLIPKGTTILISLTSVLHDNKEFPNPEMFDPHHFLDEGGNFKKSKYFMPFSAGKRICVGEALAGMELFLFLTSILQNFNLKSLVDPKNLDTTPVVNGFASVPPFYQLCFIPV
Sequence of Cytochrome P450 1A2 (Homo sapiens) (P05177 whole entry, looked up): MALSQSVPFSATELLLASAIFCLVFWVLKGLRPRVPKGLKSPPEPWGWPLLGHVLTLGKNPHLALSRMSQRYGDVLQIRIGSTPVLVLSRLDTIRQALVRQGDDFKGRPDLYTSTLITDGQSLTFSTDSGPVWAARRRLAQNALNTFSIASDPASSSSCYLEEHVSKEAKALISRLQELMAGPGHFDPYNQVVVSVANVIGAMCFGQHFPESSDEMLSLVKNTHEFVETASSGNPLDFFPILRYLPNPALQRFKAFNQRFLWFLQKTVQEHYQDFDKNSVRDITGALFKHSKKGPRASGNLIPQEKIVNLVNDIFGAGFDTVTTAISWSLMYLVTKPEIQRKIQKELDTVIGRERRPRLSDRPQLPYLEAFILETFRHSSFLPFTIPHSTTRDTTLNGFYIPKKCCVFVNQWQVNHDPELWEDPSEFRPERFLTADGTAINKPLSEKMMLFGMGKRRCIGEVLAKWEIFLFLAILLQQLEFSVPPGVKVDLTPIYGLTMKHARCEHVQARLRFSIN

SMILES: CCCOC(=O)c1ccc(C(=O)OCCC)nc1
- Potency [1]: 4.48 µM (active)
- Potency [2]: 11.2 µM (active)
- Potency [3]: inactive
- Potency [4]: inactive

SMILES: CC(C)C(=O)O
- Potency [1]: inactive
- Potency [2]: inactive
- Potency [4]: inactive

SMILES: COC(=O)CC(=O)C(C)(C)C
- Potency [1]: inactive
- Potency [4]: inactive

SMILES: Cc1nccn1-c1ccc(Sc2cccc(C3(C(N)=O)CCOCC3)c2)cc1
- Potency [1]: 20 µM (active)
- Potency [4]: 7.96 µM (active)

SMILES: CSc1ccc(Oc2ccc(S(N)(=O)=O)cc2CN(C)C)cc1C
- Potency [1]: 35.6 µM (active)
- Potency [2]: 63.3 µM (active)
- Potency [4]: inactive

SMILES: NC(=O)Nc1ccc(Cl)cc1
- Potency [1]: 79.3 µM (active)
- Potency [2]: 31.6 µM (active)
- Potency [3]: inactive
- Potency [4]: inactive

SMILES: CC(C)C(OC(=O)c1ccccc1)C(C)(C)COC(=O)c1ccccc1 (stereo unspecified)
- Potency [1]: 6.33 µM (active)
- Potency [2]: 35.6 µM (active)
- Potency [4]: inactive

SMILES: CCC(C)(C)C1CCC(O)CC1 (stereo unspecified)
- Potency [1]: inactive
- Potency [4]: inactive

SMILES: CN1CCN(c2c(F)cc3c(=O)c(C(=O)O)cn4c3c2OCN4C)CC1
- activity change, negative = inhibition [1]: -8.19% [at 23.6 µM]
- Potency [2]: inactive
- activity change, negative = inhibition [4]: 3.15% [at 23.6 µM]

SMILES: CC(C)(CCl)c1ccccc1
- Potency [1]: inactive
- Potency [2]: inactive
- Potency [4]: inactive

SMILES: Nc1ccc(S(=O)(=O)O)cc1
- Potency [1]: inactive
- Potency [2]: inactive
- Potency [3]: inactive
- Potency [4]: inactive

SMILES: COCC(O)CO (stereo unspecified)
- Potency [1]: inactive
- Potency [2]: inactive
- Potency [4]: inactive

SMILES: O=C(N[C@@H](c1ccccc1)[C@@H]1CCCCN1)c1cccc(C(F)(F)F)c1Cl
- Potency [1]: 17.8 µM (active)
- Potency [2]: inactive
- Potency [4]: 1.59 µM (active)

SMILES: C=C(C)C(=O)OCCOC(=O)CC(C)=O
- Potency [1]: inactive
- Potency [3]: inactive

SMILES: CC(C)(C)CC(C)(C)c1ccc(OCCO)cc1
- Potency [1]: 79.2 µM (active)
- Potency [2]: inactive
- Potency [4]: 17.7 µM (active)

SMILES: CC(Cl)C(Cl)Cl (stereo unspecified)
- Potency [1]: 31.2 µM (active)
- Potency [3]: inactive
- Potency [4]: inactive

SMILES: O=C(NCCCN1CCOCC1)c1ccc(Cl)cc1
- Potency [1]: inactive
- Potency [2]: inactive
- Potency [3]: inactive
- Potency [4]: inactive

SMILES: OC/C(Br)=C(\Br)CO
- Potency [1]: 31.5 µM (active)
- Potency [3]: inactive
- Potency [4]: inactive

SMILES: C=CC(C)(O)CCCC(C)CCCC(C)CCCC(C)C (stereo unspecified)
- Potency [1]: inactive
- Potency [2]: 35.4 µM (active)
- Potency [3]: inactive
- Potency [4]: inactive

SMILES: Cc1c(C(=O)NN2CCCCC2)nn(-c2ccc(Cl)cc2Cl)c1-c1ccc(Cl)cc1
- Potency [1]: inactive
- Potency [2]: inactive
- Potency [4]: inactive

SMILES: O=C(O)c1cccc(O)c1
- Potency [1]: 40.2 µM (active)
- Potency [3]: inactive
- Potency [4]: inactive

SMILES: C[Si](NC1CCCCC1)(NC1CCCCC1)NC1CCCCC1
- Potency [1]: inactive
- Potency [3]: inactive
- Potency [4]: inactive

SMILES: CO[C@H]1C=CO[C@@]2(C)Oc3c(C)c(O)c4c(O)c(c5c(c4c3C2=O)=NC2(CCN(CC(C)C)CC2)N=5)NC(=O)/C(C)=C\C=C/[C@H](C)[C@H](O)[C@@H](C)[C@@H](O)[C@@H](C)[C@H](OC(C)=O)[C@@H]1C
- Potency [1]: 39.1 µM (active)
- Potency [3]: inactive
- Potency [4]: 9.81 µM (active)

SMILES: CC1(C)C(=O)N(Br)C(=O)N1Cl
- Potency [1]: 71 µM (active)
- Potency [3]: inactive

SMILES: Nc1ccc(C(=O)OCCCOC(=O)c2ccc(N)cc2)cc1
- Potency [1]: 17.8 µM (active)
- Potency [2]: 7.1 µM (active)
- Potency [4]: 2.24 µM (active)

SMILES: Cc1cc2nc3ccc(=[N+](C)C)cc-3sc2cc1N
- Potency [1]: 0.776 µM (active)
- Potency [2]: 2.75 µM (active)
- Potency [3]: inactive

SMILES: CC(=O)[C@H]1CC[C@H]2[C@@H]3C=CC4=CC(=O)CC[C@@]4(C)[C@@H]3CC[C@]12C
- Potency [1]: 2.75 µM (active)
- Potency [2]: inactive
- Potency [3]: inactive
- Potency [4]: inactive

SMILES: CC1=C(/C=C/C(C)=C\C=C\C(C)=C\C(=O)O)C(C)(C)CCC1
- Potency [1]: 35.6 µM (active)
- Potency [2]: inactive
- Potency [4]: 22.4 µM (active)

SMILES: CCC(C)(O)CCC=C(C)C (stereo unspecified)
- Potency [5]: inactive
- Potency [2]: inactive
- Potency [3]: inactive
- Potency [4]: inactive

SMILES: C[C@@H]1C[C@H]2[C@@H]3CCC4=CC(=O)C=C[C@]4(C)[C@@]3(F)[C@@H](O)C[C@]2(C)[C@@]1(O)C(=O)CO
- Potency [3]: inactive

SMILES: CCCCCCCCCCCC[N+](C)(C)CC(=O)[O-]
- Potency [5]: inactive
- Potency [2]: 35.6 µM (active)
- Potency [3]: inactive
- Potency [4]: inactive

SMILES: NC(=O)Cn1c(=O)cc(CCN2CCN(c3nccc4sccc34)CC2)c2ccc(F)cc21
- Potency [5]: 63.3 µM (active)
- Potency [2]: inactive
- Potency [3]: inactive
- Potency [4]: 5.64 µM (active)

SMILES: O=C(O)c1c(O)c(-c2ccccc2)nc2ccccc12
- Potency [5]: 30.9 µM (active)
- Potency [2]: 17.4 µM (active)
- Potency [3]: inactive
- Potency [4]: inactive

SMILES: COCCOC
- Potency [3]: inactive

SMILES: C=CC(C)=CCC=C(C)C
- Potency [5]: 63.3 µM (active)
- Potency [4]: 28.3 µM (active)

SMILES: C=CCOC(=O)/C=C\C(=O)OCC=C
- Potency [2]: 28.8 µM (active)
- Potency [3]: inactive

SMILES: CC(COc1ccc(C(C)(C)C)cc1)OS(=O)OCCCl (stereo unspecified)
- Potency [5]: inactive
- Potency [2]: inactive
- Potency [4]: inactive
